High-throughput results from PubChem.
GALK inhibitor = blocks human galactokinase activity. Purified GALK, Kinase-Glo residual ATP luminescence. Potency, µM (titrated, usually from 57.5 µM), hits mostly inhibitors. actives 0.007% (n = 270,000)
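Compounds were pin-transferred into ATP buffer (35 uM final), then GALK plus galactose (5 nM, 100 uM final) was added. After 1 h at room temperature, Kinase-Glo Plus was added and luminescence read after 10 min.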
FBPA coupling cs = counter-screen for Giardia aldolase inhibitors: coupling enzyme system; activity change, negative = inhibition, % at 58.2 µM, hits read low; actives 0.67% (n = 290,000); coupling enzyme system counterscreen, AmpLite Red fluorescence; AID 2472; in the data active means activity change below about -30%
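First, compound is pin-transferred into glyceraldehyde-3-phosphate coupling-enzyme reagent at 57.5 uM final and held 10 min at RT. Next, substrate, coupling system and AmpLite Red are added. After 20 min RT, fluorescence (525/598 nm) is read.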
USP1 inh = blocks the human USP1/UAF1 deubiquitinase complex; O94782; recombinant USP1/UAF1, Ub-Rhodamine cleavage fluorescence; Potency, µM (top dose mostly 57.1 µM), hits mostly inhibitors; actives 0.23% (n = 390,000); AID 743255; further: nearly all actives have a fitted effect of over 60% in size
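In this screen, compounds sit with the deubiquitinase complex (1nM) for 15 min at room temperature before Ub-Rho is added at 150nM final. Fluorescence rise is then followed for 6 reads every 60 seconds.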
USP2a inh = inhibitors of human ubiquitin-specific protease USP2a; Potency, µM (titrated, usually from 38.3 µM), most hits filed as inhibitors; O75604; AID 463254; USP2 core, Ub-CHOP2 coupled fluorogenic reporter, 485/531; actives 0.01% (n = 330,000)
Target sequence (O75604 whole entry, looked up): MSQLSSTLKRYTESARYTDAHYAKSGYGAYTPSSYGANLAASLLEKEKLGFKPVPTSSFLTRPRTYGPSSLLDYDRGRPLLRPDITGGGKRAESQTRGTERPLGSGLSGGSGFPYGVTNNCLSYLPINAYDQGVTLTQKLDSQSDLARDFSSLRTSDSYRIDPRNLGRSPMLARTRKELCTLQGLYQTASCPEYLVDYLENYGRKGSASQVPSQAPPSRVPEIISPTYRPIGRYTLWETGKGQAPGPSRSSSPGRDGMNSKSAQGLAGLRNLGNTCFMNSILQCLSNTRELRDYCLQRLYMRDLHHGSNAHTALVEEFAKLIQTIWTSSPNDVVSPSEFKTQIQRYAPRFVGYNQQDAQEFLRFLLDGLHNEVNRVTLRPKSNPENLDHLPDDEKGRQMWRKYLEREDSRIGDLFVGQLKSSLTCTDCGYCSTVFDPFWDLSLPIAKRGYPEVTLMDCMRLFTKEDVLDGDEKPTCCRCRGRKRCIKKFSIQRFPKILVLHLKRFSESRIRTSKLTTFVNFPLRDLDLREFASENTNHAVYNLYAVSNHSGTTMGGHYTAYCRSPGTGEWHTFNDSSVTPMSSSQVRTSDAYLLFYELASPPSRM
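USP2 core (10nM final) preincubated 30min RT with compound in 20mM Tris-HCl pH 8.0, 2mM CaCl2, 2mM beta-mercaptoethanol, 0.05% CHAPS; 25nM Ub-CHOP2 plus 25nM reporter substrate added, fluorescence (Ex485/Em531) read after 60min.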
VDR inh = vitamin D3 receptor (human) inhibition; P11473; VDR-SRC2-3 peptide fluorescence polarization, 2 h; Potency, µM, hits mostly inhibitors; actives 0.93% (n = 400,000); AID 504847
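Two reagent solutions held at 4 deg C in the dark were dispensed, compounds pinned at 23 nl, and the mixture incubated 2 h at room temperature. Read-out: fluorescence polarization of VDR–SRC2-3 peptide binding.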
PLK1 PBD inh = blocks phosphopeptide binding to human PLK1 polo-box domain; P53350; Plk1 PBD binding of FITC phosphopeptide, fluorescence polarization; Potency, µM, hits mostly inhibitors; actives 2.8% (n = 360,000); further: series mostly up to about 57 µM; nearly all actives have a fitted effect of over 65% in size
VDR confirm = inhibits human vitamin D receptor, primary hit validation; shares compounds with VDR inh; VDR-coactivator inhibition assay, qHTS confirmation; Potency, µM, usual class: inhibitors; actives 89% (n = 840)
VDR FP fluor = blocks human VDR-coactivator binding in fluorescein assay; shares compounds with VDR inh; VDR-coactivator binding, fluorescein fluorescence polarization; Potency, µM (titrated, usually from 57.1 µM), actives largely listed as inhibitors; actives 48% (n = 840); AID 602200
VDR bla = confirmation of human vitamin D receptor inhibitors in reporter cells | shares compounds with VDR inh | VDR beta-lactamase reporter cells, FRET ratio; cells co-treated with VDR agonist LG190178 | Potency, µM (series often up to 46.1 µM), hits mostly inhibitors | actives 23% (n = 840)
VDR cytotox = cytotoxic in counter-screen for VDR inhibitors | shares compounds with VDR inh | cytotoxicity counter-screen, cell viability, qHTS | Potency, µM (titrated, usually from 48.3 µM), usual class: cytotoxic | actives 18% (n = 840) | AID 602204; further: nearly all actives have a fitted effect of over 75% in size
A number is an active result. Rows were chosen to be rich in hits. Some 3.2% of all compounds tested hit in one or more screens of this group. Unless noted, the call rests on the fitted dose curve; in most records, active means well fitted curve in the direction sought with a large enough effect; inconclusive means small, poorly fitted or top-dose-only effect, or another doubt; inactive means no such curve, though single readings can be large; an effect the other way counts as inactive or inconclusive.

Screening O=C(O)c1cc(=O)[nH]c2ccc(S(=O)(=O)Nc3ccc(F)cc3)cc12 returned GALK inhibitor inactive, FBPA coupling cs inactive, USP1 inh inactive, USP2a inh inactive, VDR inh inactive and PLK1 PBD inh inactive.
`CCOc1ccccc1NC(=O)CSc1nnc(-c2ccccn2)n1Cc1ccco1` gave GALK inhibitor inactive, FBPA coupling cs inactive, USP1 inh inactive, USP2a inh inactive, VDR inh inactive and PLK1 PBD inh inactive.
`O=C(NCCc1ccccc1)c1ccc2nc(-c3ccco3)c(-c3ccco3)nc2c1` gave GALK inhibitor inactive, FBPA coupling cs -36.6, USP1 inh inactive, USP2a inh inconclusive, VDR inh inconclusive, PLK1 PBD inh inconclusive, VDR confirm 3.55, VDR FP fluor 8.91µM, VDR bla inactive and VDR cytotox inactive.
CC1(C(=O)NS(=O)(=O)c2ccc(Cl)cc2)CCN1C(=O)C1CCCCC1 (stereo unspecified) was read as PLK1 PBD inh inactive.
Screening CCOC(=O)[C@H]1[C@H]2COc3ccc(Br)cc3[C@@H]2N2C(=O)CN(Cc3ccc(C)cc3)C(=O)[C@@]12C returned USP1 inh inactive, USP2a inh inactive, VDR inh inactive and PLK1 PBD inh inactive.
Screening O=C(NC1CCCC1)c1ccc2nc(-c3ccco3)c(-c3ccco3)nc2c1 returned GALK inhibitor inactive, FBPA coupling cs -30.4, USP1 inh inactive, USP2a inh inactive, VDR inh inconclusive, PLK1 PBD inh 8.44µM, VDR confirm 10, VDR FP fluor 3.16µM, VDR bla inactive and VDR cytotox inactive.
Screening COc1cc(NC(=O)CSCc2ccc(Cl)cc2)c(C(=O)O)cc1OC returned GALK inhibitor inactive, FBPA coupling cs inactive, USP1 inh inactive, USP2a inh inactive, VDR inh inactive and PLK1 PBD inh inactive.
`COc1ccc(NC(=S)NC(NC(=O)c2cccc3ccccc23)C(Cl)(Cl)Cl)c([N+](=O)[O-])c1` (stereo unspecified) gave GALK inhibitor inactive, FBPA coupling cs inactive, USP1 inh inactive, USP2a inh inactive, VDR inh inactive and PLK1 PBD inh inactive.
`CN(C)c1ccc(C(=S)N2CCN(c3ccc([N+](=O)[O-])cc3)CC2)cc1` gave GALK inhibitor inactive, FBPA coupling cs -30, USP1 inh inactive, USP2a inh inactive, VDR inh 79µM, PLK1 PBD inh 11µM, VDR confirm 27, VDR FP fluor inconclusive, VDR bla inactive and VDR cytotox inactive.
C=CCn1c(C)cc(C(=O)CSc2ccc(NC(C)=O)cc2)c1C was read as GALK inhibitor inactive, FBPA coupling cs inactive, USP1 inh inactive, USP2a inh inactive, VDR inh inactive and PLK1 PBD inh inactive.
Screening O=C(Nc1cc(S(=O)(=O)N2CCOCC2)ccc1N1CCCCC1)c1cc(-c2ccccn2)nc2ccccc12 returned GALK inhibitor inactive, FBPA coupling cs inactive, USP1 inh inactive, USP2a inh inactive, VDR inh 44.7µM, PLK1 PBD inh 4.23µM, VDR confirm 23.8, VDR FP fluor 8.91µM, VDR bla inactive and VDR cytotox inactive.
Screening CN(C)c1ccc(C(=O)/C=C/c2ccc(Br)cc2)cc1 returned GALK inhibitor inactive, FBPA coupling cs inactive, USP1 inh inactive, USP2a inh inactive, VDR inh inactive and PLK1 PBD inh inactive.
Cc1ccc(NC(=S)N2CCN(Cc3ccccc3)CC2)cc1 was read as GALK inhibitor inactive, FBPA coupling cs inactive, USP1 inh inactive, USP2a inh inactive, VDR inh inactive and PLK1 PBD inh inactive.
For C[C@@H](CN1C2=NC[C@H](C)N2C[C@H]1Cc1ccc(O)cc1)NC(=O)CCC1CCCCC1 the results were GALK inhibitor inactive, FBPA coupling cs inactive, USP1 inh inactive, USP2a inh inactive, VDR inh inconclusive and PLK1 PBD inh inactive.
For CCOc1ccccc1CN1CCNC(=O)C1CC(=O)NC1CCCCC1 (stereo unspecified) the results were GALK inhibitor inactive, USP1 inh inactive, USP2a inh inactive, VDR inh inactive and PLK1 PBD inh inactive.
For CCOC(=O)C1=C(Cc2ccc(Cl)cc2)C(=O)c2ccccc2C1=O the results were GALK inhibitor inactive, FBPA coupling cs -37, USP1 inh inconclusive, USP2a inh inactive, VDR inh 6.3µM, PLK1 PBD inh 4.7µM, VDR confirm 1.8, VDR FP fluor inconclusive, VDR bla 23µM and VDR cytotox inconclusive.
`CCS(=O)(=O)c1oc(-c2ccc(F)cc2)nc1S(=O)(=O)c1ccccc1` gave USP1 inh inconclusive, VDR inh 20µM, VDR confirm 4.47, VDR FP fluor 3.98µM, VDR bla 5.8µM and VDR cytotox 9.47µM.
Cc1ccc(CC(=O)NNC(=O)c2ccncc2)cc1C was read as USP1 inh inactive, USP2a inh inactive, VDR inh 79µM, PLK1 PBD inh 12µM, VDR confirm 27, VDR FP fluor 28µM, VDR bla inactive and VDR cytotox inactive.
O=C(O)c1cccc(Nc2cc(Cl)c3nonc3c2[N+](=O)[O-])c1 was read as GALK inhibitor inactive, FBPA coupling cs inactive, USP1 inh inactive, USP2a inh inactive, VDR inh 13µM, PLK1 PBD inh 12µM, VDR confirm 8.4, VDR FP fluor 20µM, VDR bla inactive and VDR cytotox inactive.
COc1cc(OC)c(C(=O)Oc2ccc3c(c2)OCO3)cc1OC was read as GALK inhibitor inactive, FBPA coupling cs inactive, USP1 inh inactive, USP2a inh inactive, VDR inh inactive and PLK1 PBD inh inactive.
`CC1=NNC(=O)/C1=C\c1cn(-c2ccccc2)nc1-c1ccc(F)cc1` gave GALK inhibitor inactive, FBPA coupling cs inactive, USP1 inh inconclusive, USP2a inh inactive, VDR inh 45µM, PLK1 PBD inh 1.5µM, VDR confirm 7.5, VDR FP fluor inconclusive, VDR bla 15µM and VDR cytotox 7.3µM.
